# Only some compounds are listed: those with a hit (about 6.6% of all), similar ones and a draw of the others.
# MPTP inh: inhibitors of mitochondrial permeability transition pore; isolated mouse mitochondria, Ca2+ swelling absorbance, 30 min; inhibition, % at 10 µM; hit rate 1.4% among 360,000; AID 602449;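 active = inhibition of 50% or more, scaled per plate between neutral and stimulator controls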;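 note: 0% = DMSO wells given calcium and 100% = 1 mM EGTA wells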
# Beta cell apopt: blocks beta cell apoptosis; INS-1E cytokine-induced death, ATP luminescence, 48 h; percent of positive-control rescue, neutral wells zero; protection from apoptosis, % (concentration not given with the values); hit rate 0.8% among 300,000; AID 435005;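 active = Every replicate reaches about 75%, or at least half do and their mean reaches it too, limit read from the data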;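 note: 0% = cytokine-treated negative control wells and 100% = positive control rescue; higher means more ATP so stronger rescue from cytokine killing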
# Gli-Sufu block: Gli-Sufu pathway antagonism. Sufu-KO-LIGHT fibroblasts, Gli luciferase reporter luminescence. inhibition, % at 5 µM. hit rate 0.74% among 340,000. AID 588413;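 active = inhibition above about 55%, limit read from the data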;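 note: 0% = DMSO-treated cells and 100% = wells with medium but no cells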
# Mdm2-MdmX inh: human Mdm2/MdmX binding inhibition | SaOS-2 split-luciferase Mdm2/MdmX complementation, luminescence | inhibition, % at 8 µM | O15151+Q00987 | hit rate 3% among 330,000;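 active = inhibition of at least 50% at 8 µM in the primary screen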
# GRIN3A LBD mod: NR3A (human) ligand-binding domain modulation | Tm shift relative to glycine control, % at 25 µM | NR3A LBD differential scanning fluorimetry, Tm shift; 0% = protein alone, 100% = glycine-bound protein | hit rate 2.5% among 340,000;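 active = melting temperature shift of at least 10% of the positive control shift, at one fixed dose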
# CSC inhib: cancer stem cell inhibition | hit rate 1.1% among 300,000 | AID 2717 | inhibition, % at 7.5 µM | cancer stem cell-like cells viability, luminescence; in the data active = inhibition above about 75%; tested in HMLE shEcad cells
# Mdm2 MdmX conf: confirmation of human Mdm2/MdmX interaction inhibitors; shares compounds with Mdm2-MdmX inh; Mdm2-MdmX binding, luminescent assay; inhibition, % at 8 µM; hit rate 55% among 10,000; AID 489028; in the data active = inhibition above about 40%
# FLuc counter: counter-screen for Mdm2/MdmX inhibitors: full-length luciferase | shares compounds with Mdm2-MdmX inh | hit rate 77% among 6,200 | SaOS-2 full-length luciferase counterscreen, luminescence | inhibition, % at 8 µM;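 active = mean inhibition at 8 µM reaching about 37%, which flags the compound as non-specific, limit read from the data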;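 note: p53-null SaOS-2 cells with luciferase driven by a doxycycline-inducible promoter; compound on cells about two nights before reading with doxycycline added after day one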
# The depositor's hits bear a star; . = not tested or not shown.
SMILES,MPTP inh,Beta cell apopt,Gli-Sufu block,Mdm2-MdmX inh,GRIN3A LBD mod,CSC inhib,Mdm2 MdmX conf,FLuc counter
CC1=C(C(=O)N2CCOCC2)CC(CC(=O)NC2CCCCC2)C(=O)N1CCCN1CCCC1=O (centres undefined),-1,.,.,.,.,.,.,.
N#CCCCSc1nnc(CSc2nc3ccccc3s2)n1-c1ccccc1,0,1,-1,8,-2,-7,.,.
Cc1ccc(S(=O)(=O)N2CCN(C)CC2)c2nsnc12,-2,-8,2,-8,-2,.,.,.
O=[N+]([O-])c1cc(Br)c(Nc2ccccc2)c([N+](=O)[O-])c1,0,68,-4,92*,3,39,50*,79*
Cc1ccc(-c2nc3n(n2)Cc2ccccc2-3)cc1,0,18,-92,-4,1,24,.,.
O=C(Nc1ccc(O)c2c(=O)cc(-c3cccc(Cl)c3)oc12)c1ccccc1Cl,1,.,0,91*,-12,-3,2,.
CS(=O)(=O)c1ccc2nc(NC(=O)c3ccccc3)sc2c1,0,14,-81,-93,3,8,.,.
O=C(CN1C(=O)/C(=C/c2cccc(Cl)c2)SC1=S)NC1C=CS(=O)(=O)C1 (centres undefined),-1,0,28,8,-7,13,.,.
COc1ccc(S(=O)(=O)NCc2cccnc2)cc1NC(=O)c1ccccc1,-3,-2,-20,6,-1,7,.,.
COCCn1c(SCC(=O)Nc2cccc(F)c2)nc2c([nH]c3ccccc32)c1=O,0,23,10,88*,2,3,66*,47*
Oc1ccccc1N=N/C(=N/Nc1ccccc1O)c1ccccc1,0,1,1,-12,-4,18,.,.
O=C(Nc1ccc(Cl)cc1)Nc1nc(-c2sccc2Br)cs1,41,52,2,88*,0,-2,77*,39*
Cc1ccccc1C(=O)O/N=C(\N)c1ccccc1,0,6,-93,86*,2,-1,41*,114*
Cc1ccc2[nH]c(=O)c3cc(C(=O)N(CCCOC(C)C)Cc4ccco4)sc3c2c1,0,-1,9,69*,0,9,25,.
CCc1c(C)nc2ccc(Br)cc2c1SCCC#N,4,-8,6,67*,-2,2,59*,23
Cc1cc(C)nc(NC(=NCCc2c[nH]c3ccccc23)NC(=O)C(C)(C)C)n1,13,0,0,52*,5,4,17,.
COc1cc(/C=N/Nc2ccc(Cl)cc2)ccc1OC(=O)c1cccs1,2,-7,-4,.,-5,19,.,.
O=C(Nc1ccccc1)c1nc[nH]c1C(=O)NCCN(CCNC(=O)c1[nH]cnc1C(=O)Nc1ccccc1)CCNC(=O)c1[nH]cnc1C(=O)Nc1ccccc1,0,-3,9,62*,13*,43,9,.
N#CC(=C1NC(=O)c2ccccc21)c1nc2ccccc2n1CCO,-1,.,.,.,.,.,.,.
CC(=O)Nc1ccc(NC(=O)CSc2nnnn2-c2ccc3c(c2)OCCO3)cc1,1,1,-8,51*,-2,0,4,.
CCc1ccc(NC(=S)/N=C(\N)Nc2nc(C)c3cc(CC)ccc3n2)cc1,2,4,28,63*,-3,22,60*,60*
CCOC(=O)c1c(NC(=O)c2ccc(C)cc2)sc2c1CC(C)(C)NC2(C)C,.,.,.,93*,.,12,47*,96*
CCOc1ccc(OCCC(=O)OCC(=O)Nc2ccc3c(c2)OCCO3)cc1,-2,-2,-9,-3,2,-10,.,.
Cc1ccc(/C(N)=N/OC(=O)c2cccc(Cn3cc(C(F)(F)F)ccc3=O)c2)cc1,2,99*,-1,89*,-6,7,50*,76*
CC(=O)c1ccc(NC(=O)CCCN2C(=O)/C(=C/C(C)=C/c3ccccc3)SC2=S)cc1,6,-5,0,30,2,-10,.,.
SMILES,MPTP inh,Beta cell apopt,Gli-Sufu block,Mdm2-MdmX inh,GRIN3A LBD mod,CSC inhib,Mdm2 MdmX conf,FLuc counter
CC(=O)Nc1ccc(S(=O)(=O)c2ccc(N)cc2)cc1,-5,.,0,16,0,-15,.,.
O=C(NCc1cc(C(F)(F)F)ccc1Cl)c1cccc2c1C(=O)c1ccc(-c3ccc(OC(F)(F)F)cc3)cc1S2(=O)=O,.,4,.,77*,.,19,-13,.
Cc1ccc(S(=O)(=O)Cc2ccc(C(=O)NC3CCCCCC3)o2)cc1,0,-2,8,22,-1,-17,.,.
O=C(NC1CCN(Cc2ccccc2)CC1)C1CCN(S(=O)(=O)c2cccc3cccnc23)CC1,1,.,-15,25,-1,-8,.,.
C=CCn1c(=O)c2ccccc2n2c(Sc3nnnn3-c3ccccc3)nnc12,-1,-20,7,53*,2,-9,24,.
COc1ccccc1NC(=S)N(Cc1ccco1)Cc1cc2cccc(C)c2[nH]c1=O,0,-6,14,-5,-5,-1,.,.
CCCc1cc(C(=O)N/N=C/c2ccc(CC)s2)c2ccccc2n1,0,12,2,63*,-20,.,65*,40*
COc1cc(OC)c(NC2=CC(=O)C(=O)c3ccccc32)cc1Cl,4,120*,3,70*,-5,102*,66*,46*
Cc1ccc(S(=O)(=O)C[C@@H]2OC[C@H](Cc3ccccc3)N2S(=O)(=O)c2ccc(C)cc2)cc1,6,.,.,.,.,.,.,.
CC(=O)Nc1cc(NC(C)=O)cc(C(=O)OCC(=O)Nc2ccc(S(=O)(=O)NC3=NCCCCC3)cc2)c1,-2,-3,-2,14,1,-15,.,.
CCc1ccc(/C=C/c2c([N+](=O)[O-])c(=O)n(C)c(=O)n2C)cc1,-1,2,-4,64*,0,17,44*,40*
COc1ccc(C(=O)c2c(C(F)(F)F)oc3c2C(=O)c2ccccc2C3=O)cc1OC,3,.,22,86*,-11,102*,71*,6
O=C(Nc1ccccc1[N+](=O)[O-])C1=C(O)CCn2c1nc1ccccc12,1,23,1,71*,-6,2,18,.
Nc1nnc(CC(=O)N/N=C/c2ccc(-c3ccccc3Cl)o2)s1,5,-6,-14,18,-4,-8,.,.
COc1ccc(OC)c(NC(=O)CN(c2ccc(C)cc2)S(=O)(=O)c2c(C)n[nH]c2C)c1,-1,1,-6,25,-2,5,.,.
CCCCC[C@@H](C)N1C[C@H](COCc2ccccc2)Oc2cc(N3CCC[C@H]3COC)ccc2S1(=O)=O,1,.,.,.,.,.,.,.
CC1(NC(=O)CC(c2ccccc2)(c2ccccc2)c2ccccc2)CCN(CCCc2ccccc2)C1=O (centres undefined),-2,31,0,76*,-1,100*,23,.

# Bioassay records deposited in PubChem by several laboratories.
